High-throughput results deposited in PubChem BioAssay by several laboratories.
E coli Lon inh – inhibitors of E. coli Lon protease, primary screen, biochemical, fluorescence polarization | AID 602123, 2011 | 0.42% of 360,000 active | purified E. coli Lon protease | inhibition, % at 7.94 µM; in the data active = inhibition above about 13%, passing the limit was not always enough
LANA-H2B inh – blockers of LANA interaction with H2A/H2B – biochemical, FP readout, HTS, primary screen; inhibition, % (no concentration beside the values); cell-free LANA-H2A/H2B peptide, fluorescence polarization; AID 2629, 2010; Protein LANA1 (Human herpesvirus 8 type P (isolate GK18)), Q9QR71; 0.6% of 320,000 active; in the data active = inhibition mostly above about 10%, no sharp cut-off; inactive = mostly below about 6.7%
Target sequence (Q9QR71 whole entry, looked up): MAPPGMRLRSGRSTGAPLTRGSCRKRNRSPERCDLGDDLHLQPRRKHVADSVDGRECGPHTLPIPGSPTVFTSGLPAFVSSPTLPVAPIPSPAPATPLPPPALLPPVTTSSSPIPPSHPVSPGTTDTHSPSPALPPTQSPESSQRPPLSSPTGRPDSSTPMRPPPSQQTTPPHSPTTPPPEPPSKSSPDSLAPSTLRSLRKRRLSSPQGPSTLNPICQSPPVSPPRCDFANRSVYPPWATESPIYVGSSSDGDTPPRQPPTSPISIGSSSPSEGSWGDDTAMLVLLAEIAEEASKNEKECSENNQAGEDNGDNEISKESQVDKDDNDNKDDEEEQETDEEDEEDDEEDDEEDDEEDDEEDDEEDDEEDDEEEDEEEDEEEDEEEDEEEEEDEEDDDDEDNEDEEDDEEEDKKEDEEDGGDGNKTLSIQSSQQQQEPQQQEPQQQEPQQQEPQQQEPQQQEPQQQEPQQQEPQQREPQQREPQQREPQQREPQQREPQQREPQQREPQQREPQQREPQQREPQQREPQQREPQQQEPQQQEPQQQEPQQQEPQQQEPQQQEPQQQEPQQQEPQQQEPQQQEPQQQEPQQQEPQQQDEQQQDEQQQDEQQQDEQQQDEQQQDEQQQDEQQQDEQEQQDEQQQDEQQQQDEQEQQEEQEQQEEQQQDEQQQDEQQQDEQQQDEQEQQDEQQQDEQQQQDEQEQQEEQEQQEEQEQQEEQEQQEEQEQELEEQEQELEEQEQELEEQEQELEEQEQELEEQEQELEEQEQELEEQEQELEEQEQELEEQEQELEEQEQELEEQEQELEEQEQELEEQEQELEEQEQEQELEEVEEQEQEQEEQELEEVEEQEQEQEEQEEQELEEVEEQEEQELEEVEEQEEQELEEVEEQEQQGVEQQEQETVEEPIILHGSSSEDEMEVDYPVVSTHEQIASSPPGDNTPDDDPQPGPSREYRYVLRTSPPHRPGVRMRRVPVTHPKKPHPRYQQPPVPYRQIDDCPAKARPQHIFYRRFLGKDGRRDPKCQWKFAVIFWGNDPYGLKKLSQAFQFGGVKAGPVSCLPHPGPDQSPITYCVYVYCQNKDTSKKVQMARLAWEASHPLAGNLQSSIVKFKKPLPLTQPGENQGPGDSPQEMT
RTF Ca sens inh – cardiac RTF calcium sensitivity inhibitors, primary screen, biochemical, IANBD-TnC fluorescence, EC70 calcium | AID 493244, 2011 | inhibition, % at 7.15 µM | 0.12% of 340,000 active | IANBD-labeled cardiac RTF, Ca2+ fluorescence;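 active = inhibition above the mean inhibition of all tested compounds plus 3 SD, cut at about 17% in these data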;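 note: assay run at fixed EC70 calcium of 1.6 mM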
Keap1-Nrf2 PPI – Keap1-Nrf2 protein-protein interaction inhibitors, primary screen, biochemical, fluorescence polarization, single point; AID 504523, 2011; 0.15% of 340,000 active; Keap1 Kelch-Nrf2 peptide fluorescence polarization, 1536-well; inhibition, % at 9.4 µM; Kelch-like ECH-associated protein 1 (Homo sapiens), Q14145; in the data active = inhibition above about 12%; inconclusive = no clear call, values can overlap the other calls; inactive = below about 7.3%;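 note: human Keap1 Kelch domain with fluorescein labeled Nrf2 9mer peptide probe; higher means more block of Keap1 binding to Nrf2 peptide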
cardiac RTF act – cardiac RTF calcium sensitivity activators, primary screen, biochemical, IANBD-TnC fluorescence, EC20 calcium; 0.24% of 340,000 active; IANBD-labeled TnC RTF fluorescence at EC20 calcium; 0% EC20 calcium, 100% full calcium; activation, % at 7.2 µM;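 active = activation above the mean over all tested compounds plus 3 SD, cut at about 30% in these data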;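 note: rise in fluorescence read as greater calcium sensitivity of cardiac thin filaments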
LANA DNA inh – inhibitors of KSHV C-LANA binding to DNA, primary screen, biochemical, fluorescence polarization, FAM-LBS DNA, MBP-C-LANA, single point. Kaposi's sarcoma herpesvirus LANA C-terminal domain (residues 932-1162) DNA binding. 0.078% of 340,000 active. inhibition, % at 9 µM. AID 504423, 2011;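 active = highest replicate inhibition at or above 60% at 9 µM, even if other replicates fall short; inactive = all replicates below 60% inhibition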
Each line names hits and unclear results; the compound was inactive in the other large screens. Shown are actives, neighbours in structure and some others; about 1.3% of the full set was active somewhere.

COc1ccc(CCN2CC(C(=O)Nc3nnc(Cc4ccccc4)s3)CC2=O)cc1OC (stereo unspecified)	LANA-H2B inh 10.8
CN(Cc1ccco1)C(=O)c1cc2c(s1)-c1ccc(Cl)cc1S(=O)(=O)C2	none
NC(=O)c1c(N)sc2c1CCCCC2	cardiac RTF act 30.0
O=C(NCCN1CCOCC1)c1cccc(S(=O)(=O)Nc2ccc(Br)cc2)c1	none
CC(C)C12CN3CC(C(C)C)(CN(C1)C3c1ccccc1)C2O (stereo unspecified)	LANA-H2B inh 8.5
CC(=O)NC(CC(C)C)C(=O)O (stereo unspecified)	none (no result: LANA-H2B inh)
CC(C)CCN(C)C1CCN(S(=O)(=O)c2cccc(C(F)(F)F)c2)CC1	LANA-H2B inh 24.5
CCN(CC)c1ccc2cc(C(=O)Nc3ccccn3)c(=O)oc2c1	cardiac RTF act 53
O=C1c2ccccc2-c2onc3c(N4CCN(CCO)CC4)cc(N4CCN(C(=O)c5ccco5)CC4)c1c23	none
COc1ccc2occ(C(=O)c3coc4ccc(O)c(CN(C)C)c34)c2c1	none
Clc1ccc(CO/N=C/c2cccs2)cc1	none (no result: RTF Ca sens inh, cardiac RTF act)
CC(=O)n1nc(-c2ccc(C)cc2)nc1NCc1ccco1	none (no result: LANA-H2B inh)
CCCCCCCCCCCCCCCC[n+]1ccc(/C=N/O)cc1	LANA-H2B inh 12.8
N/C(=N\c1nc2c(c(=O)[nH]1)CCC2)Nc1ccccc1C(F)(F)F	RTF Ca sens inh 17.4
O=C(CC1C[C@H](C(=O)N2CCOCC2)[C@@]2(CCC3CCCC3)c3[nH]c4ccccc4c3CCN2C1=O)NCCc1ccccn1 (stereo partly specified)	LANA-H2B inh 104.9
CC[C@]12c3[nH]c4ccccc4c3CCN1C(=O)C(CC(=O)NC(C)(C)C)C[C@@H]2C(=O)N1CCN(C(=O)C2CC2)CC1 (stereo partly specified)	LANA-H2B inh 182.6
COc1ccc(OCCCC(=O)NNC(=O)c2ccncc2)cc1	none
CC(C(=O)Nc1ccc(C(=O)O)c(O)c1)N1C(=O)/C(=C\c2ccco2)SC1=S (stereo unspecified)	LANA DNA inh 100.5
CN(c1ccc(O)cc1)c1nc(-c2ccccc2)cs1	LANA-H2B inh active
Cc1ccc(S(=O)(=O)N2CCOC2CNC(=O)C(=O)NCCc2c[nH]c3ccccc23)cc1 (stereo unspecified)	LANA-H2B inh 42
Cc1[nH]c2ccccc2c1/C=N/NC(=O)CNC(=O)c1ccco1	none (no result: RTF Ca sens inh, cardiac RTF act)
CC(C)(C)N(CC#CCC1(O)c2ccccc2-c2ccccc21)CCO	none
CC(OC(=O)c1ccc(S(=O)(=O)NCc2ccco2)cc1)C(=O)Nc1ccccc1 (stereo unspecified)	LANA-H2B inh 14
CC(=O)N1N=C(c2cccs2)CC1c1ccc(C)o1 (stereo unspecified)	LANA-H2B inh 36
COCC(C)n1c(SCC(=O)Nc2c(C)n(C)n(-c3ccccc3)c2=O)nc2ccccc2c1=O (stereo unspecified)	none
CCN(CC)c1ccc2cc(C=O)c(=O)oc2c1	cardiac RTF act 425
CCOc1cc(N(CC)CC)ccc1/C=C(/C#N)c1nc2ccccc2[nH]1	cardiac RTF act 106
COc1ccc(/C=C2\Oc3cc(OCC(=O)N4CCC[C@H]4C(=O)O)ccc3C2=O)c(OC)c1	cardiac RTF act 30.4
CCN(CC)C(=O)[C@H]1C[C@H](CC(=O)NCCc2ccccn2)C(=O)N2CCc3c([nH]c4cc(-c5ccco5)ccc34)[C@]12C	Keap1-Nrf2 PPI active (no result: LANA-H2B inh)
COc1cccc(C(=O)N2CCC[C@H]2C(=O)N2CCC[C@H]2C(=O)N(C)Cc2ccccc2)c1	none (no result: LANA-H2B inh, RTF Ca sens inh, Keap1-Nrf2 PPI, cardiac RTF act, LANA DNA inh)
Cc1cc(OCC(=O)Nc2ccccc2C(N)=O)c2c(C)cc(=O)oc2c1	none
O=C(/C=C/c1ccc(F)cc1)OCC(=O)c1ccc[nH]1	LANA-H2B inh 86
COc1ccc(CCNC(=O)COC(=O)C23CC4CC(CC(Br)(C4)C2)C3)cc1	none
O=C(O)c1ccc(Cl)cc1NC(=O)C1CCCO1 (stereo unspecified)	none
CC(C)(C)C(=O)NNC(=O)C1CC1(c1ccccc1)c1ccccc1 (stereo unspecified)	none
CC(c1ccccc1)n1c(N2CCNCC2)nc2c1c(=O)[nH]c(=O)n2C (stereo unspecified)	none
CC12CC3CC(C)(C1)CC(C(=O)NCc1ccncc1)(C3)C2	none
CC(=O)Nc1ccc(C(=O)OCCCOC(=O)c2ccc(NC(C)=O)cc2)cc1	none
CCOC(=O)N1CCN(c2cc(NCCC(=O)O)c3c4c(onc24)-c2ccccc2C3=O)CC1	LANA-H2B inh 36.6
COc1cc(/C=C2\Oc3cc(O)ccc3C2=O)ccc1O	cardiac RTF act 41
Cc1cccc(NC(=O)Nc2ccccc2)n1	none
COC(=O)Cc1cc(=O)oc2cc(OC)ccc12	LANA-H2B inh 67.1
CCOC(=O)C1=C(COC(=O)c2ccccc2OC(F)F)NC(=O)NC1C (stereo unspecified)	none
CC(C)(C)[C@]1(O)CCN2C[C@H]3c4ccccc4CCc4cccc(c43)[C@@H]2C1	LANA-H2B inh 24.4
OCC[n+]1ccc(/C=C/c2c[nH]c3ccccc23)cc1	cardiac RTF act 188.8
Cc1ccc(N2C(=O)[C@@H]3[C@H](C2=O)C2c4ccccc4C=CN2[C@@H]3C(=O)c2ccco2)cc1 (stereo partly specified)	none (no result: LANA-H2B inh)
Cc1ccc2c(c1)C(O)(CC(=O)c1ccc(C)s1)C(=O)N2 (stereo unspecified)	LANA-H2B inh 89.8
CCN(CC)c1ccc(/C=C(/C#N)c2nc3ccc(C)cc3[nH]2)c(OC(C)C)c1	cardiac RTF act 174
COCCn1c(/C=C/c2ccccc2)nc2ccccc21	LANA-H2B inh -127.1
O=c1sc2ccccc2n1Cc1ccccc1	none
Nc1nc(-c2ccccc2)c(-c2ccccc2)o1	LANA-H2B inh 29
CC1CCCCC1NC(=O)COC(=O)CN1C(=O)c2ccccc2C1=O (stereo unspecified)	none
CC1(C)CC(=O)C=C(c2cccc(O)c2)C1=O	none
CCCOc1cc(N(CC)CC)ccc1/C=C(/C#N)c1nc2ccc(C)cc2[nH]1	cardiac RTF act 61
Cc1cc(/C=C(\C#N)c2nc3ccccc3[nH]2)c(C)n1C	none
O=C(Cc1ccc([N+](=O)[O-])cc1)N1N=C(C2CC2)CC1(O)C(F)(F)F (stereo unspecified)	none
CN1CCN(C2=Nc3ccccc3Oc3ccc(Cl)cc32)CC1	LANA-H2B inh 14
CCOc1ccccc1Cn1c(=O)sc2ccccc21	LANA-H2B inh 37
O/C=c1\ccc2cccc3nc(C(F)(F)F)nc1c23	cardiac RTF act 124.1
CSCCC(NS(=O)(=O)c1ccc2ccccc2c1)C(=O)O (stereo unspecified)	LANA-H2B inh 28
O=C(NCCc1ccccc1)c1ccc(-c2cccnc2)c2ccoc12	none (no result: LANA-H2B inh, RTF Ca sens inh, Keap1-Nrf2 PPI, cardiac RTF act, LANA DNA inh)
